The full data set covers some 8,800 targets. This sample favours those with a hit. About 0.5% of all pairs of compound and target were hits.
Tests used:
Assay in all cases: log2 fold change, soluble protein after heating vs DMSO (PISA); higher = thermal stabilisation; K562 lysate, 10 uM; active = over 0.2 and 3.5 SD of the protein, either way, in both replicates (recomputed)
alvocidib = compound: CN1CC[C@H](c2c(O)cc(O)c3c(=O)cc(-c4ccccc4Cl)oc23)[C@H](O)C1 [alvocidib]
How it was run: (§1)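 Soluble protein was defined as the supernatant remaining after 21,000xg for 90 min, following pooling of heated aliquots and adjustment to 0.5% NP-40 at 4°C. Before that, crude K562 extract at 1 mg/mL protein in PBS pH 7.4 with 1 mM MgCl2 was treated with 10 μM compound for 30 min and heated for 3 min across 48°C-58°C. Quantification used TMTpro 16plex LC-MS/MS with channel sums equalised, and values are log-two fold changes in thermal stability relative to solvent controls from duplicates.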

Tubastatin A = compound: CN1CCc2c(c3ccccc3n2Cc2ccc(C(=O)NO)cc2)C1 [Tubastatin A]
How it was run: as §1

[1] = compound: CNC(=O)C1=CC=CC=C1NC2=NC(=NC=C2Cl)NC3=C(C=C(C=C3)N4CCOCC4)OC
How it was run: as §1

defactinib = compound: CNC(=O)c1ccc(Nc2ncc(C(F)(F)F)c(NCc3nccnc3N(C)S(C)(=O)=O)n2)cc1 [defactinib]
How it was run: as §1

[2] = compound: CNc1nc(-c2ccc3c(N)n[nH]c3c2)cc(N2C[C@@H](C(=O)NC3CCCCC3)CC[C@H]2C)n1
How it was run: as §1

encorafenib = compound: COC(=O)N[C@@H](C)CNc1nccc(-c2cn(C(C)C)nc2-c2cc(Cl)cc(NS(C)(=O)=O)c2F)n1 [encorafenib]
How it was run: as §1

[3] = compound: COC(=O)[C@H](CCSC)NC(=O)C1=C(C=C(C=C1)NC[C@H](CS)N)C2=CC=CC=C2
How it was run: as §1

alisertib = compound: COc1cc(Nc2ncc3c(n2)-c2ccc(Cl)cc2C(c2c(F)cccc2OC)=NC3)ccc1C(=O)O [alisertib]
How it was run: as §1

[4] = compound: COc1cc2nc(-c3cc(F)ccc3O)nc(N[C@@H]3CNC[C@H]3C(C)(C)O)c2cc1OC
How it was run: as §1

gefitinib = compound: COc1cc2ncnc(Nc3ccc(F)c(Cl)c3)c2cc1OCCCN1CCOCC1 [gefitinib]
How it was run: as §1

lapatinib = compound: CS(=O)(=O)CCNCc1ccc(-c2ccc3ncnc(Nc4ccc(OCc5cccc(F)c5)c(Cl)c4)c3c2)o1 [lapatinib]
How it was run: as §1

pictilisib = compound: CS(=O)(=O)N1CCN(Cc2cc3nc(-c4cccc5[nH]ncc45)nc(N4CCOCC4)c3s2)CC1 [pictilisib]
How it was run: as §1

crizotinib = compound: C[C@@H](Oc1cc(-c2cnn(C3CCNCC3)c2)cnc1N)c1c(Cl)ccc(F)c1Cl [crizotinib]
How it was run: as §1

[5] = compound: C[C@H](C1=CC=C(C=C1)C(=O)NC2=C3C=CNC3=NC=C2)N
How it was run: as §1

duvelisib = compound: C[C@H](Nc1ncnc2nc[nH]c12)c1cc2cccc(Cl)c2c(=O)n1-c1ccccc1 [duvelisib]
How it was run: as §1

gandotinib = compound: Cc1cc(Nc2cc(CN3CCOCC3)c3nc(C)c(Cc4ccc(Cl)cc4F)n3n2)n[nH]1 [gandotinib]
How it was run: as §1

tozasertib = compound: Cc1cc(Nc2cc(N3CCN(C)CC3)nc(Sc3ccc(NC(=O)C4CC4)cc3)n2)n[nH]1 [tozasertib]
How it was run: as §1

doramapimod = compound: Cc1ccc(-n2nc(C(C)(C)C)cc2NC(=O)Nc2ccc(OCCN3CCOCC3)c3ccccc23)cc1 [doramapimod]
How it was run: as §1

bafetinib = compound: Cc1ccc(NC(=O)c2ccc(CN3CC[C@H](N(C)C)C3)c(C(F)(F)F)c2)cc1Nc1nccc(-c2cncnc2)n1 [bafetinib]
How it was run: as §1

[6] = compound: Cc1cccc(CC(=O)N2CCc3c2ccc(-c2cn(C)c4ncnc(N)c24)c3F)n1
How it was run: as §1

Measured: log2 fold change

BTAF1 (UniProt O14981)
inactive: alvocidib -0.001 | Tubastatin A -0.106 | [1] 0.021 | defactinib -0.013 | [2] 0 | encorafenib 0.021 | [3] 0.008 | alisertib 0.018 | [4] -0.008 | gefitinib 0.009 | lapatinib 0.015 | pictilisib -0.043 | crizotinib -0.041 | [5] -0.137 | duvelisib 0.011 | gandotinib -0.004 | tozasertib 0 | doramapimod 0.046 | bafetinib -0.056 | [6] 0.093

BCKDK (UniProt O14874)
inactive: alvocidib 0.029 | Tubastatin A -0.117 | [1] -0.005 | defactinib 0.029 | [2] -0.098 | encorafenib -0.061 | [3] 0.066 | alisertib 0.023 | [4] -0.027 | gefitinib 0.053 | lapatinib -0.056 | pictilisib -0.028 | crizotinib 0.096 | [5] -0.038 | duvelisib -0.008 | gandotinib -0.095 | tozasertib -0.039 | doramapimod -0.033 | bafetinib 0.012 | [6] -0.003

CDK5 (UniProt Q00535)
inactive: Tubastatin A -0.058 | [1] 0.211 | [2] -0.032 | encorafenib 0.024 | [3] -0.1 | alisertib -0.032 | [4] 0.03 | gefitinib -0.027 | lapatinib -0.094 | pictilisib 0.095 | crizotinib -0.031 | [5] -0.024 | duvelisib 0.03 | gandotinib 0.451 | tozasertib 0.014 | doramapimod 0.423 | bafetinib -0.008 | [6] -0.023
active: alvocidib 1.07 | defactinib 0.654

CELF1 isoform 4 (UniProt Q92879)
UniProt Q92879, sequence (Q92879 whole entry, looked up): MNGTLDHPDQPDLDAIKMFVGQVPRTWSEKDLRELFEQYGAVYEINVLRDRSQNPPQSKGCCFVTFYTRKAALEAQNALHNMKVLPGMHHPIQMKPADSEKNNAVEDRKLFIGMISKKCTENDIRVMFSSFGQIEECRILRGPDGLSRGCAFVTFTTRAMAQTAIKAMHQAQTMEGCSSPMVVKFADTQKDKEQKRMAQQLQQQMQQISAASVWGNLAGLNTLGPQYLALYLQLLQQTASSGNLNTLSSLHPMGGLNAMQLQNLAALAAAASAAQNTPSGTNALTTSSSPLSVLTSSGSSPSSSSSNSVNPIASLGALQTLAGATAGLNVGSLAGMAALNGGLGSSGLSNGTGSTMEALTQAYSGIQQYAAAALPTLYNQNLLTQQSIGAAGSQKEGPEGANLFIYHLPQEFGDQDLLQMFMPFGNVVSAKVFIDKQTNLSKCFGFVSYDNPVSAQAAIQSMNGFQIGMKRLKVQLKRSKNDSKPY
active: doramapimod -0.605
inactive: alvocidib 0 | Tubastatin A -0.167 | [1] 0.034 | defactinib 0.049 | [2] -0.059 | encorafenib 0.108 | [3] -0.031 | alisertib 0.048 | [4] -0.026 | gefitinib 0.056 | lapatinib 0.011 | pictilisib 0.023 | crizotinib 0.032 | [5] 0.021 | duvelisib -0.036 | gandotinib -0.028 | tozasertib 0.019 | bafetinib -0.09 | [6] -0.018

CHCHD2 (UniProt Q9Y6H1)
UniProt Q9Y6H1, sequence (Q9Y6H1 whole entry, looked up): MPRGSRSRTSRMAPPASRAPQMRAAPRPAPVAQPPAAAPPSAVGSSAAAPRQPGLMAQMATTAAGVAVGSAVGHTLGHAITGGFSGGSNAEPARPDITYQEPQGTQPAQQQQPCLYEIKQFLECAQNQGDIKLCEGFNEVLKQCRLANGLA
inactive: alvocidib -0.061 | Tubastatin A 0.031 | [1] -0.003 | defactinib -0.079 | [2] -0.024 | encorafenib -0.044 | [3] -0.126 | alisertib -0.051 | [4] -0.033 | gefitinib 0.28 | lapatinib 0.035 | pictilisib 0 | crizotinib 0.119 | [5] 0.044 | duvelisib -0.008 | gandotinib 0.021 | tozasertib 0.102 | doramapimod -0.021 | bafetinib 0.288 | [6] -0.138

BRD4 (UniProt O60885)
inactive: alvocidib -0.003 | Tubastatin A -0.001 | [1] 0.02 | defactinib -0.05 | [2] 0.036 | encorafenib 0 | [3] 0.03 | alisertib 0.038 | [4] -0.03 | gefitinib 0.034 | lapatinib 0.044 | pictilisib 0.015 | crizotinib -0.03 | [5] -0.06 | duvelisib 0.013 | gandotinib 0.019 | tozasertib -0.031 | doramapimod 0.016 | bafetinib -0.024 | [6] -0.006

C1orf112 (UniProt Q9NSG2)
UniProt Q9NSG2, sequence (Q9NSG2 whole entry, looked up): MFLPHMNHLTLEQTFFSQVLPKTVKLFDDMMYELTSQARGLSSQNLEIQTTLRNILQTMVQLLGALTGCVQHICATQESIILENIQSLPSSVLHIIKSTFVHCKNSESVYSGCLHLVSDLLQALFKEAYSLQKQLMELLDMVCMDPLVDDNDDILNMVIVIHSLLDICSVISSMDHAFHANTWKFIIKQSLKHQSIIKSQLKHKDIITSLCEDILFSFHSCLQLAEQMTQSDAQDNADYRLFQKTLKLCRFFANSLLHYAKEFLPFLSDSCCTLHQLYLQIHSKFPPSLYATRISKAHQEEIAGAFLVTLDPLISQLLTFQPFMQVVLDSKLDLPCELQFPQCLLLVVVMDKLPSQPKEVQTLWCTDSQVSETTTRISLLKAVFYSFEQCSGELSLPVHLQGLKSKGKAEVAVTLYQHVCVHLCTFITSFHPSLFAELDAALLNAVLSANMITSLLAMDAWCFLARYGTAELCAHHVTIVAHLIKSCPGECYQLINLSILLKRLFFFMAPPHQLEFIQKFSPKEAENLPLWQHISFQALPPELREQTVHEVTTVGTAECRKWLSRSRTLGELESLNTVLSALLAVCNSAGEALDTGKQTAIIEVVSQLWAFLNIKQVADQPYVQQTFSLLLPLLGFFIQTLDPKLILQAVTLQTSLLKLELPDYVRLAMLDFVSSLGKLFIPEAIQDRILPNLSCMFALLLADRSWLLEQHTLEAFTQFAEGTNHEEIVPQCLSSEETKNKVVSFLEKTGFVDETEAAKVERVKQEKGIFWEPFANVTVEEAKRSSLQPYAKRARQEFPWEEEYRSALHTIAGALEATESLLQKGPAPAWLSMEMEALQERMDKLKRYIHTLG
active: [6] 0.279
inactive: alvocidib -0.247 | Tubastatin A -0.181 | [1] 0.077 | defactinib 0.038 | [2] -0.082 | encorafenib 0.037 | [3] 0.096 | alisertib -0.032 | [4] -0.046 | gefitinib -0.004 | lapatinib 0.018 | pictilisib -0.004 | crizotinib -0.055 | [5] -0.073 | duvelisib -0.035 | gandotinib 0.232 | tozasertib -0.091 | doramapimod 0.021 | bafetinib 0.005

ATP9B (UniProt O43861)
inactive: alvocidib -0.076 | Tubastatin A 0.048 | [1] 0.044 | defactinib -0.117 | [2] -0.018 | encorafenib 0.068 | [3] 0.012 | alisertib -0.081 | [4] 0.16 | gefitinib -0.015 | lapatinib -0.063 | pictilisib -0.269 | crizotinib 0.032 | [5] -0.181 | duvelisib -0.005 | gandotinib -0.037 | tozasertib 0.017 | doramapimod 0.136 | [6] 0.242
active: bafetinib 0.446

CBFA2T3 (UniProt O75081)
UniProt O75081, sequence (O75081 whole entry, looked up): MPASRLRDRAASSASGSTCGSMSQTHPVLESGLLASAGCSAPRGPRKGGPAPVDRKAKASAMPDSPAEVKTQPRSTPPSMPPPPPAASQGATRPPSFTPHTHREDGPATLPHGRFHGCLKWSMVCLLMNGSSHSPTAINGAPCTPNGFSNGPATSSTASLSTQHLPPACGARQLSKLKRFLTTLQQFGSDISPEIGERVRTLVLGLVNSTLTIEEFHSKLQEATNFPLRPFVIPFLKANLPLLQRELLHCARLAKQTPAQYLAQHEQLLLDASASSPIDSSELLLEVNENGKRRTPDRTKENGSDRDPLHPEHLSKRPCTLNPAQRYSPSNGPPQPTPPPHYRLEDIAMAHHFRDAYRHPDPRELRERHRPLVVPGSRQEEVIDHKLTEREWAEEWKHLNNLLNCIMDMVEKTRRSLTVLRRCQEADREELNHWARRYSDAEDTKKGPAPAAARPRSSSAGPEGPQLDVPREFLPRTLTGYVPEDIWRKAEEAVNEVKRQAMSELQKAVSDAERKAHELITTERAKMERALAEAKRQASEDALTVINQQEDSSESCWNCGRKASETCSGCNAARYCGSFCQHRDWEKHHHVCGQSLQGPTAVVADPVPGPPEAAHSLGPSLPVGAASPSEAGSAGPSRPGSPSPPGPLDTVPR
inactive: alvocidib -0.039 | Tubastatin A -0.131 | [1] 0.028 | defactinib 0.004 | [2] 0.051 | encorafenib 0.056 | [3] 0.037 | alisertib 0.031 | [4] -0.042 | gefitinib 0.018 | lapatinib 0.041 | pictilisib -0.038 | crizotinib 0.013 | [5] 0.017 | duvelisib 0.006 | gandotinib -0.001 | tozasertib -0.014 | doramapimod 0.007 | bafetinib -0.007 | [6] 0.05

ATG7 (UniProt O95352)
UniProt O95352, sequence (O95352 whole entry, looked up): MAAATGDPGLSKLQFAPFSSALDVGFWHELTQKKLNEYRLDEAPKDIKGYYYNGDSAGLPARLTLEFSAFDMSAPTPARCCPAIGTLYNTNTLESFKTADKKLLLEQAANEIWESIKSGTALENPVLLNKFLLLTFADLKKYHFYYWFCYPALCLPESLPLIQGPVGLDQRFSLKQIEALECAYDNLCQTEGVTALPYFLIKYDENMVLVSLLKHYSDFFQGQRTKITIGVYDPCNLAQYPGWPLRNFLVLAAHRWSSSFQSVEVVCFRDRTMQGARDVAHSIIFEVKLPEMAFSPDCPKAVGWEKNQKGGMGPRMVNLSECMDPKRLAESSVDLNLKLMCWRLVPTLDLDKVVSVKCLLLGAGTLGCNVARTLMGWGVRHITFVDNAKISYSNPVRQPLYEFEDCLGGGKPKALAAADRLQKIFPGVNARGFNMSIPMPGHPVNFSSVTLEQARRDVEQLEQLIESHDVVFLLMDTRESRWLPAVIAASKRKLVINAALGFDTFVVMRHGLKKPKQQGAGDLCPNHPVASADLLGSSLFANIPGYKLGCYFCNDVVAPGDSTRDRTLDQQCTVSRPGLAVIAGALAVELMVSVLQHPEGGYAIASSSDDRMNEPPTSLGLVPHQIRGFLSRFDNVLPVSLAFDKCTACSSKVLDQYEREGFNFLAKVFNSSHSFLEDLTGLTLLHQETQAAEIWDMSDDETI
inactive: alvocidib 0.01 | Tubastatin A -0.075 | [1] 0.001 | defactinib 0.012 | [2] -0.04 | encorafenib 0.021 | [3] -0.031 | alisertib 0.006 | [4] -0.008 | gefitinib 0.019 | lapatinib 0.006 | pictilisib -0.002 | crizotinib -0.015 | [5] -0.037 | duvelisib 0 | gandotinib -0.035 | tozasertib -0.015 | doramapimod 0.02 | bafetinib -0.024 | [6] 0.006

CDS2 (UniProt O95674)
UniProt O95674, sequence (O95674 whole entry, looked up): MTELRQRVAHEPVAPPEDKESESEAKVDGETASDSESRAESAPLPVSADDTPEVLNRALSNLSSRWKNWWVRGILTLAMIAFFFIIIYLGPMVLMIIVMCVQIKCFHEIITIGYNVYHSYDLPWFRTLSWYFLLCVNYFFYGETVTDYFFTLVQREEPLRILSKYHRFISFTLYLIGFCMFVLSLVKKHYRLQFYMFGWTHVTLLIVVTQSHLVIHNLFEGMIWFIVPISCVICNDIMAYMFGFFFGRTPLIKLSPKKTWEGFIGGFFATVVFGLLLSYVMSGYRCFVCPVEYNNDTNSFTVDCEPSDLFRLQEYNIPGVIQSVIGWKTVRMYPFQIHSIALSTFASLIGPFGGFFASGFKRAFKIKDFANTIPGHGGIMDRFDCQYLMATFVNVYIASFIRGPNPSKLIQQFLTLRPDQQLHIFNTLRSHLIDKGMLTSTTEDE
inactive: alvocidib -0.037 | Tubastatin A 0.116 | [1] -0.036 | defactinib 0.04 | [2] -0.021 | encorafenib 0.027 | [3] 0.007 | alisertib 0.012 | [4] 0.033 | gefitinib 0 | lapatinib 0.02 | pictilisib -0.007 | crizotinib 0.031 | [5] -0.029 | duvelisib 0.088 | gandotinib 0.048 | tozasertib 0.054 | doramapimod 0.009 | bafetinib 0.006 | [6] 0.019

CD63 (UniProt P08962)
UniProt P08962, sequence (P08962 whole entry, looked up): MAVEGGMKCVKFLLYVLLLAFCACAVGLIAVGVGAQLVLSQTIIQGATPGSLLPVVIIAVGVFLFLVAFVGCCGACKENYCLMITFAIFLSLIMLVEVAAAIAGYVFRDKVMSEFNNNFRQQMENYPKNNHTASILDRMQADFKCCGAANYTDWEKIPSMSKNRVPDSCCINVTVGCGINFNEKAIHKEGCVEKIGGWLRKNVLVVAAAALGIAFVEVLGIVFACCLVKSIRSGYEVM
inactive: alvocidib -0.184 | Tubastatin A 0.023 | [1] -0.013 | defactinib 0.089 | [2] -0.101 | encorafenib 0.046 | [3] -0.055 | alisertib 0.01 | [4] -0.02 | gefitinib -0.023 | lapatinib 0.006 | pictilisib -0.256 | crizotinib 0.036 | duvelisib 0.025 | gandotinib 0.209 | tozasertib 0.013 | doramapimod 0.077 | bafetinib -0.08 | [6] 0.074
active: [5] -0.415

BCR (UniProt P11274)
UniProt P11274, sequence (P11274 whole entry, looked up): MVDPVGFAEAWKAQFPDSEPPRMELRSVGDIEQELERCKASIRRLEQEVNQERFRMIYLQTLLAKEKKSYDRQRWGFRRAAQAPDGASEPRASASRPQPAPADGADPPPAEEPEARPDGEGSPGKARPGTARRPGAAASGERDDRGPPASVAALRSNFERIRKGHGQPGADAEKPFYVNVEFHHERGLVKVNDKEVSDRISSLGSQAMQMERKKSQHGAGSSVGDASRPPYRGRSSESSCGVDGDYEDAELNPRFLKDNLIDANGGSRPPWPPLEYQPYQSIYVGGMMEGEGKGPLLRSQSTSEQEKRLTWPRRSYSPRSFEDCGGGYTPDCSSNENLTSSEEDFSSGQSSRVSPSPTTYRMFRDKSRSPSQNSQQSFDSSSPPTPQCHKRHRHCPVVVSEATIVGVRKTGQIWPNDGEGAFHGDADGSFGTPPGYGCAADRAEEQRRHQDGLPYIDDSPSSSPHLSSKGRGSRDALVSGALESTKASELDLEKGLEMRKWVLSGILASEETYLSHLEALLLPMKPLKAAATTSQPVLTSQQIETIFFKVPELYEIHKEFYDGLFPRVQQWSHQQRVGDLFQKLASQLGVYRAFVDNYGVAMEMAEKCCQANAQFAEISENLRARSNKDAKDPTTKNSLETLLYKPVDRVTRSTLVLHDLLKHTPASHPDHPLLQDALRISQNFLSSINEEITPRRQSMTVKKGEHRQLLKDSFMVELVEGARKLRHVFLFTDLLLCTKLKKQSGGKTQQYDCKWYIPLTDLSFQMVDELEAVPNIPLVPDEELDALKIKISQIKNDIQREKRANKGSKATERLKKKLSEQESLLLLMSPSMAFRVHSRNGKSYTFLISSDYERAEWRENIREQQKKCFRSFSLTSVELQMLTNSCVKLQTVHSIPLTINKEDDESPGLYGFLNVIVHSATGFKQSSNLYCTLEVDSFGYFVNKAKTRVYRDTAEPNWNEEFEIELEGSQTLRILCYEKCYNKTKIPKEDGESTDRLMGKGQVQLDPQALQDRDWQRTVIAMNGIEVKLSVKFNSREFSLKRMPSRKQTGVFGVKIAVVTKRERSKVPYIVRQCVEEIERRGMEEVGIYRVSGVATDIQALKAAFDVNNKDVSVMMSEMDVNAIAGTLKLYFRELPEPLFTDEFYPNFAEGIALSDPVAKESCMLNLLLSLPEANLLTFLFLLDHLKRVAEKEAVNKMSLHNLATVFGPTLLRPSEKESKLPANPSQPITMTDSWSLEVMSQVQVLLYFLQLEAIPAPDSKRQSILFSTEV
inactive: alvocidib -0.007 | Tubastatin A -0.181 | [1] 0.002 | defactinib -0.008 | [2] -0.005 | encorafenib 0.036 | [3] 0.085 | alisertib -0.008 | [4] -0.021 | gefitinib -0.024 | lapatinib -0.02 | pictilisib -0.032 | crizotinib 0.034 | [5] -0.064 | duvelisib -0.049 | gandotinib -0.013 | tozasertib 0.031 | doramapimod -0.047 | bafetinib 0.019 | [6] 0.1

ATP5PF isoform 2 (UniProt P18859)
UniProt P18859, sequence (P18859 whole entry, looked up): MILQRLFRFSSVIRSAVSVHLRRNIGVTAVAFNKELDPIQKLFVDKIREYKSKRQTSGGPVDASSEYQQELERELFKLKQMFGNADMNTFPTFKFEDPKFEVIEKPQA
inactive: alvocidib 0.203 | Tubastatin A 0.146 | [1] 0.042 | defactinib 0.071 | [2] -0.022 | encorafenib 0.014 | [3] -0.061 | alisertib -0.005 | [4] 0.01 | gefitinib -0.173 | lapatinib 0.04 | pictilisib -0.088 | crizotinib 0.054 | duvelisib -0.021 | gandotinib -0.185 | tozasertib -0.018 | doramapimod -0.083 | bafetinib 0.221 | [6] -0.19
active: [5] 0.591

CDC42BPA isoform 6 (UniProt Q5VT25)
inactive: alvocidib -0.099 | Tubastatin A -0.13 | [1] -0.015 | defactinib -0.002 | [2] -0.065 | encorafenib 0.017 | [3] 0.093 | alisertib -0.005 | [4] -0.019 | gefitinib -0.004 | lapatinib -0.029 | pictilisib -0.041 | crizotinib -0.061 | [5] 0.024 | duvelisib -0.007 | gandotinib -0.05 | tozasertib 0.032 | doramapimod 0.075 | bafetinib -0.056 | [6] 0.03

CASP6 (UniProt P55212)
inactive: alvocidib -0.011 | Tubastatin A -0.003 | [1] 0.067 | defactinib 0.039 | [2] -0.046 | encorafenib -0.015 | [3] -0.026 | alisertib 0.023 | [4] -0.029 | gefitinib 0.061 | lapatinib 0.024 | pictilisib -0.004 | crizotinib 0.009 | [5] 0.195 | duvelisib 0.003 | gandotinib -0.02 | tozasertib 0.022 | doramapimod 0.013 | bafetinib 0.054 | [6] -0.038

From the supplement of paper PMC10849652
